Bioassay records from PubChem BioAssay.
The list is not random: actives were taken first. Their share in the collection is about 10%.
hNpr1 antagonist – Natriuretic polypeptide receptor (hNpr1) antagonism - Primary qHTS; Atrial natriuretic peptide receptor 1 (Homo sapiens), P16066; HEK293 hNpr1 GloSensor cGMP, ANP-stimulated luminescence; Potency, µM (doses to about 46.3 µM), for inactives: at the top dose activity change, negative = inhibition, actives largely listed as inhibitors; 76,000 tested, 1.6% active; calls by dose curve; also: nearly all actives have a fitted effect of over 60% in size
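Compound pre-incubated 30 min at room temperature on GloSensor-loaded HEK293 cells stably carrying hNpr1 and the pGS-40F cGMP biosensor. Stimulation uses hNppA at 0.1 nM final; luminescence is taken at baseline and 20 min post-agonist.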
HEK293 tox – Cytotoxic Profiling in HEK 293 Cell Line of Diverse Libraries Using Quantitative High-Throughput Screening; HEK 293 viability, ATP luminescence (CellTiter-Glo), 48-72 h; Potency, µM (top dose mostly 115 µM), without a hit: at the highest dose activity change, negative = cytotoxicity, usual class: inhibitors; 94,000 tested, 6.6% active; AID 1345083, 2018; also: nearly all actives have a fitted effect of over 60% in size
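HEK 293 cells seeded at 250 cells/well were exposed to compound for 48 or 72 hr at 37 degree Celsius. Viability taken as ATP content by CellTiter-Glo luminescence.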
GPT2 inhibitor – Primary qHTS assay for inhibitors of Glutamate pyruvate transaminase 2 (GPT2) | Alanine aminotransferase 2 (Homo sapiens), Q8TD30 | Recombinant GPT2, coupled pyruvate oxidase/HRP Amplex Red fluorescence | Potency, µM (doses to about 57.7 µM), for the others: at the highest dose activity change, negative = inhibition, most hits filed as inhibitors | 100,000 tested, 0.25% active | AID 1671188, 2021; also: nearly all actives have a fitted effect of over 60% in size
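Recombinant GPT2 (10ng/uL) with 250uM a-KG and 2mM L-alanine, 30 min at room temperature, in HEPES pH 7.5 buffer. Pyruvate detected by pyruvate oxidase/HRP/Amplex Red fluorescence after 30 min in the dark; AOA (50uM) as positive control.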
3T3 cytotox – Cytotoxic Profiling in NIH 3T3 Cell Line of Diverse Libraries Using Quantitative High-Throughput Screening; NIH 3T3 viability, CellTiter-Glo ATP luminescence, 48-72 h; 94,000 tested, 4.3% active; Potency, µM (doses to about 96.7 µM), without a hit: at the top dose activity change, negative = cytotoxicity, actives largely listed as inhibitors; also: nearly all actives have a fitted effect of over 55% in size
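Luminescent ATP readout (CellTiter-Glo, 10 min RT) after 48 or 72 hr compound exposure of NIH 3T3 cells seeded at 400 cells/well in 1536-well format; quantitative HTS.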
Luciferase inh – Firefly luciferase inhibition profiling of diverse chemical library using quantitative high-throughput screening | Luciferin 4-monooxygenase (Photinus pyralis), P08659 | purified P. pyralis luciferase, luminescence, biochemical | Potency, µM (doses to about 115 µM), usual class: inhibitors | 76,000 tested, 2.5% active | AID 1347043, 2019; also: nearly all actives have a fitted effect of over 65% in size
Target sequence (P08659 whole entry, looked up): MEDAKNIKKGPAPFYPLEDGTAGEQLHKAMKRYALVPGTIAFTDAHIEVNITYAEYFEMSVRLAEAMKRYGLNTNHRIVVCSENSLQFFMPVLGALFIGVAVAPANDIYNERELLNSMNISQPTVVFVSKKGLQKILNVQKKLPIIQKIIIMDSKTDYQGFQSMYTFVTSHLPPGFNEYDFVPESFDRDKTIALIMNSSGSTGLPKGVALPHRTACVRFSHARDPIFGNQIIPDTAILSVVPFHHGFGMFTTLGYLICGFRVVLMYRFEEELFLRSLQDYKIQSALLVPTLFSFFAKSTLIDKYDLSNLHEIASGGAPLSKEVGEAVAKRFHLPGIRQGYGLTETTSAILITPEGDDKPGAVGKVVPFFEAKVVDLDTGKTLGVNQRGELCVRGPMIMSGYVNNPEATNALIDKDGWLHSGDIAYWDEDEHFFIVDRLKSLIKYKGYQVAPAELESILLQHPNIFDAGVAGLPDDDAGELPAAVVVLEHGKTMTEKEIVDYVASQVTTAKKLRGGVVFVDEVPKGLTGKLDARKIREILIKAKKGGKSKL
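FLuc 10nM, D-luciferin 10uM, ATP 10uM, Mg acetate 10mM, Tris acetate pH 7.5, Tween/BSA; cpd qHTS; enzyme added last; CCD luminescence.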
Active calls of the source: *; i = inactive; ? = inconclusive; . = no result given; [ ] = another dose, or the depositor's remark. Unless noted, calls follow the shape of the dose curve; as a rule, active = well fitted curve in the direction sought with a large enough effect; inconclusive = small, poorly fitted or top-dose-only effect, or another doubt; inactive = no such curve, though single readings can be large; an effect the other way counts as inactive or inconclusive. % is scaled to controls: 0 for no effect and ±100 for the full control effect; potency is read from the fitted curve at half-maximal effect.

SMILES	hNpr1 antagonist	HEK293 tox	GPT2 inhibitor	3T3 cytotox	Luciferase inh
Cc1ccc(C(=O)N2CCC3(CC2)COc2ccccc2NC3=O)cc1	-0.5%	?	i	-3.1%	i
COc1ccccc1CN(Cc1ccccc1OC)C[C@@H]1C=C(C)[C@H](Cc2nc3c(C)cccc3[nH]2)C[C@H]1C(C)C	?	15.8µM*	-9.1%	31.6µM*	i
COCCNC(=O)[C@H]1C[C@H](Oc2ccccc2)CN1C(=O)Nc1cccc(F)c1	1.1%	i	i	1.5%	i
O=C(c1ccc2ccccc2n1)N1CCC(c2n[nH]c(=O)n2-c2ccccc2)CC1	0.0%	3.5%	-6.5%	44.7µM*	i
CN1CCN(c2cc(=O)c3ccnc(Nc4ccc(F)c(Cl)c4)c3o2)CC1	1.9%[70.6 µM]	?	i	100µM*	i
C[C@H]1[C@@H]2[C@@H](O)C([C@H](C)C(=O)NC3CC3)CC[C@@]2(C)CC[C@@H]1NC(=O)C1CCCCC1 (stereo not given in full)	6.2%[70.6 µM]	-21.8%[172 µM]	3.8%[88.5 µM]	-24.5%[174 µM]	i
CCOc1ccc(C(=O)NC2CCN(C(=O)c3cc4c(=O)[nH]c(C)cn4n3)CC2)cc1	9.7%	-1.0%	-9.4%	-0.4%	i
C[S+](=O)([O-])c1ccc(-c2ncc3c(n2)OCCN(c2ccccc2)C3=O)cc1	3.3%[70.6 µM]	?	i	?	?
C1=C(c2cc(-c3cccc(N4CCOCC4)c3)cn3cncc23)CCOC1	-5.0%[70.6 µM]	?	?	?	i
O=C(CN1C(=O)NC2(CCCCC2)C1=O)Nc1ccc(F)cc1	2.0%	?	-6.5%	-10.8%	i
COc1cccc(-c2ccc(C(=O)N3CCC(N[S+](=O)([O-])c4ccc(C)cc4)CC3)cc2)c1	.	11.2µM*	-10.9%	?	.
CCC(=O)N1CCN(C(=O)c2ccccc2)CC1	.	.	i	.	.
O=C(NCC1CN(C(=O)Cc2ccc(OC(F)(F)F)cc2)CC12CN(c1ccccc1)C2)Nc1ccccc1 (stereo not given)	-8.3%	?	i	28.2µM*	i
COc1ccc(-c2cc(N3CCN(C(=O)c4ccc(C)c(F)c4)CC3)n[nH]2)cc1	-2.8%	?	i	?	i
COc1cncc(Nc2cnc3ccc(-c4ccc(OC)nc4)nn23)c1	1.3%[70.6 µM]	?	?	-24.4%[138 µM]	i
O=C1NC(C(=O)NCC2CCN(Cc3ccc(F)cc3)CC2)Cn2cccc21 (stereo not given)	4.3%	1.9%	1.8%	i	i
COCCNC(=O)C1COC2(CCN(C(=O)c3ccccc3F)CC2)N1C(=O)c1ccco1 (stereo not given)	0.8%	-9.8%	i	-11.8%	i
COc1cccc(CN2CC(Oc3ccccc3C(=O)NCc3ccccc3)C2)c1	-19.2%	39.8µM*	i	35.5µM*	i
Cc1noc([C@H]2CCN(CC3CC3)C[C@H]2NC(=O)C2CC2)n1	1.6%	1.7%	i	i	i
C=CCCC(CN1CCCOCC1)Oc1cc(CCC)nc(C)n1 (stereo not given)	5.7%	-8.7%	-16.1%	-29.1%	i
COC1CN(c2cccc(F)c2)C12CCN(C(=O)CC(C)C)CC2 (stereo not given)	3.8%	?	-10.1%	-11.3%	i
CC(C)[C@@H](NC(=O)[C@@H]1C[C@@H](NC(=O)Cc2cccs2)CCN1C(=O)CCC(=O)O)C(N)=O	0.5%	-2.2%	?	i	i
Clc1ccc(-c2cnc3n2C[C@H](CNC2CCOCC2)OC3)cc1	-8.7%[70.6 µM]	?	?	89.1µM*	i
OCC1(Cc2ccc(F)cc2)CCCN(c2nc3ccccc3s2)C1 (stereo not given)	?	39.8µM*	-6.6%	?	i
CS(=O)(=O)N1CCc2ccc(C(=O)Nc3ccc(Cl)c(C(F)(F)F)c3)cc21	?	20µM*	-4.4%	-36.1%	17.8µM*
SMILES	hNpr1 antagonist	HEK293 tox	GPT2 inhibitor	3T3 cytotox	Luciferase inh
Cn1cnc2cc(-c3ccc(N4CCOCC4)cc3)cc(C(=O)NCc3cccnc3)c21	-0.9%[70.6 µM]	1.2%[172 µM]	i	89.1µM*	i
COc1ccc(CC(=O)N2CCc3cn(C)c4cccc(c34)C2)cc1	3.9%	?	i	?	i
COc1ccc(F)cc1-c1cccc(C(=O)NCC(=O)NCC(F)F)c1	.	-2.7%	.	-15.4%	.
CCC1Oc2ccc(NC(=O)Cc3ccccc3)cc2CN(Cc2ccc(F)cc2)C1=O (stereo not given)	-5.7%	?	i	?	i
O=C(NCCN1CCc2ccccc2C1)c1cccc2c1CCN2C(=O)C1CC1	6.6%	-25.9%	-8.8%	?	i
CSc1cccc(NC(=O)Cn2c(C)cc3nc4n(c(=O)c32)CCCC4)c1	-7.0%	-24.9%	i	-29.6%	i
CN(C)c1ccc(CN2CCOC[C@H]2c2ncc(-c3cccc(Cl)c3)[nH]2)cc1	-30.0%[70.6 µM]	112µM*	?	?	i
Cc1nc(-c2cccc(Cl)c2)n(CC(=O)Nc2ccc3c(c2)OCO3)c(=O)c1CCO	-22.4%	39.8µM*	i	?	i
Cn1nccc1C(=O)N1CCC2(CC1)OC(=O)N(Cc1ccccc1)C2(C)c1cccnc1 (stereo not given)	-0.1%	i	3.7%	28.2µM*	i
CC#CCn1cc2c3c(cccc31)[C@H](CC(C)C)N[C@H](C(=O)NCCC)C2	-5.4%[70.6 µM]	56.2µM*	0.6%[88.5 µM]	39.8µM*	i
CCc1cccc(-n2ccnc2-c2cc3n(n2)CCNC3)c1	-1.6%	?	-17.7%	-8.6%	i
CC(=O)N[C@H]1CO[C@H]2[C@@H]1OC[C@@H]2Nc1nccc(-c2cccc(F)c2)n1	?	?	3.5%[88.5 µM]	-27.8%[174 µM]	i
O=C(c1ccccc1F)N1CCC[C@H]1c1nc(-c2ccccc2)no1	-7.9%	?	i	-25.7%	i
O=C(c1nc(-c2cc(Cl)cc(Cl)c2)c2ccccn12)N1CCOCC1	-12.2%	?	i	-24.6%	i
CC(=O)N1CCCN(Cc2nnc(C(=O)N3CCC[C@@H]3c3cccc(F)c3)n2-c2cccnc2)CC1	-0.9%	35.5µM*	-15.7%	22.4µM*	i
O=c1cc(N2CCOCC2)oc2c(-c3cccc4[nH]ccc34)nccc12	6.9%[70.6 µM]	?	i	8.91µM*	i
CCn1c2c(c(=O)n1-c1ccccc1)CCN(C(=O)Cc1ccccc1)C2	-0.1%[70.6 µM]	4.2%[172 µM]	-8.1%[88.5 µM]	?	i
CCC(=O)N1CCc2c(C(=O)NCc3cc(OC)ccc3OC)cccc21	-2.9%	?	-19.8%	-17.9%	i
O=C(Nc1ccc2c(c1)OCCO2)N1CCC(Cc2noc(C3CCOCC3)n2)C1 (stereo not given)	-12.7%	-7.4%	-14.7%	-34.5%	17.8µM*
O=C(NCc1ccccc1)c1ccccc1OC1CN(Cc2cccnc2F)C1	.	?	i	?	.
Cc1noc(-c2ccco2)c1C(=O)NCCC(c1ccccc1)c1ccccc1	-13.9%	39.8µM*	2.2%	?	i
